Assay in all cases: DAPPL (digital affinity profiling via proximity ligation, sequencing); 10 mM Tris-HCl pH 7.5, 50 mM NaCl, 1 mM DTT, 4% glycerol, room temperature, 30 min; GST-TFs on glutathione beads, 16-mer random dsDNA library, 0.1% formaldehyde crosslink after washing; high values mean tight binding
One assay has as its target T1, FEV (Homo sapiens, UniProt Q99581 1-238).
T1 sequence: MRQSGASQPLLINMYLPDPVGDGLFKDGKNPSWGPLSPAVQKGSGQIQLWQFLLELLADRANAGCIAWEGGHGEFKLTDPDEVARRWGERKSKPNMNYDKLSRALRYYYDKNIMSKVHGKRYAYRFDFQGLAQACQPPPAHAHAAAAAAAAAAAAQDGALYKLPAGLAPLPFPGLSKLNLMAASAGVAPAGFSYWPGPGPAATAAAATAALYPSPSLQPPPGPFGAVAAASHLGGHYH
The settings on record: protein: recombinant; tags: N-terminal GST; dsDNA, one strand shown. The essentials:
(§1)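 A tag-only sample was pooled with DNA-barcoded human transcription factors that had been expressed in yeast as GST fusions and captured on glutathione beads. The pools were incubated for 30 min at room temperature with 200 nmole of a random double-stranded 16-mer DNA library in Tris/NaCl/DTT/glycerol buffer, then washed, crosslinked with 0.1% formaldehyde, proximity-ligated (BsaI/T4 ligase, 1 h, 37 °C), PCR-amplified and sequenced on an Illumina NextSeq500. Binding signal is each hexamer's read frequency for a factor divided by its frequency for the tag-only sample.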

The next assay concerns the target ETV5 (Homo sapiens, UniProt P41161 1-510). The settings on record: protein: recombinant; tags: N-terminal GST; dsDNA, one strand shown. In outline:
as §1

The target in the next assay is HSF1 (Homo sapiens, UniProt Q00613 1-529). The settings on record: protein: recombinant; tags: N-terminal GST; chain copies: 3; dsDNA, one strand shown. In outline:
as §1

A further assay deals with T2, SPIC (Homo sapiens, UniProt Q8N5J4 1-248).
T2 sequence: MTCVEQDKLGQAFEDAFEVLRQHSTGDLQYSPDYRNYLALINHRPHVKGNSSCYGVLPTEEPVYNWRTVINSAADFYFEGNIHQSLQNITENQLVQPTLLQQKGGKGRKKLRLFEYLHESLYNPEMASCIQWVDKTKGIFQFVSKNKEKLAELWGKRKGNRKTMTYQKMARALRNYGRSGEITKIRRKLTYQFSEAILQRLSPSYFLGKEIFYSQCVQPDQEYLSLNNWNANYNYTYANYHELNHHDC
As to conditions: protein: recombinant; tags: N-terminal GST; dsDNA, one strand shown. The essentials: as §1

The next assay addresses ELF4 (Homo sapiens, UniProt Q99607 1-663). As to conditions: protein: recombinant; tags: N-terminal GST; dsDNA, one strand shown. The essentials:
as §1

The next assay addresses T3, ELK4 (Homo sapiens, UniProt P28324-2 1-405).
T3 sequence: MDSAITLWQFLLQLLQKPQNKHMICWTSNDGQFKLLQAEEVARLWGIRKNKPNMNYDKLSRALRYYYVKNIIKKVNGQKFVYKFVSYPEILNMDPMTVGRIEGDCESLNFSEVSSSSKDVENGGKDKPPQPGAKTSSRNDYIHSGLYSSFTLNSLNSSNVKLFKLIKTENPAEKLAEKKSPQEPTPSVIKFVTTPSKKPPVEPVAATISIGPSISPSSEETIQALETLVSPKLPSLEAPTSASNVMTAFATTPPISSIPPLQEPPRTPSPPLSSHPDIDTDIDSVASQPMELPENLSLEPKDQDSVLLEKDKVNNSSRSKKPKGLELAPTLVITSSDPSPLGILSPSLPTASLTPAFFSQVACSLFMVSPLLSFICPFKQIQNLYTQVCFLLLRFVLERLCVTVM
As to conditions: protein: recombinant; tags: N-terminal GST; dsDNA, one strand shown. In outline: as §1

For another assay, the target named is T4, ETV2 (Homo sapiens, UniProt O00321 1-342).
T4 sequence: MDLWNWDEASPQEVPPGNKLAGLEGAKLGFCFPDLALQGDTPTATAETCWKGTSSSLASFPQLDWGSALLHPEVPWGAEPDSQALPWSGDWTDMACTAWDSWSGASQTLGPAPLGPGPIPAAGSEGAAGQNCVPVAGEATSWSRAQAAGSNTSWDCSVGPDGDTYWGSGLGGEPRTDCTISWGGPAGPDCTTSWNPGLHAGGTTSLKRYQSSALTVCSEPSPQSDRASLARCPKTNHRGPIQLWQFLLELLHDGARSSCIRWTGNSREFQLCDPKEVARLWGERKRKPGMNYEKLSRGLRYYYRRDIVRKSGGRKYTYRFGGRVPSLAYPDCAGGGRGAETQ
The settings on record: protein: recombinant; tags: N-terminal GST; dsDNA, one strand shown. The essentials:
as §1

In the next assay the target is T5, ELF3 (Homo sapiens, UniProt P78545 1-371).
T5 sequence: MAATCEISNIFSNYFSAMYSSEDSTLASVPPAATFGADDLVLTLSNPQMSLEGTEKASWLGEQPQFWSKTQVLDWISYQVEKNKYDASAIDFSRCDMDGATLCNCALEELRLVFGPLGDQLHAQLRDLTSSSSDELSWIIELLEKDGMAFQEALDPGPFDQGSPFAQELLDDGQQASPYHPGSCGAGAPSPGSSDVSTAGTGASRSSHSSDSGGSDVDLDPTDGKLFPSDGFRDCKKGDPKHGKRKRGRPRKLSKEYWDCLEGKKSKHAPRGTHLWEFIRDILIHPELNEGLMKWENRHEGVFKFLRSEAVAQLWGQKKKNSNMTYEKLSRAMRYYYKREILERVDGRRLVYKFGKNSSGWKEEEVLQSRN
The settings on record: protein: recombinant; tags: N-terminal GST; dsDNA, one strand shown. The essentials: as §1

The next assay has as its target CRX (Homo sapiens, UniProt O43186 1-299). As to conditions: protein: recombinant; tags: N-terminal GST; dsDNA, one strand shown. The essentials: as §1
A further assay concerns the target ETV1 (Homo sapiens, UniProt P50549 1-477). As to conditions: protein: recombinant; tags: N-terminal GST; dsDNA, one strand shown. The essentials: as §1
Another assay has as its target T6, ERF (Homo sapiens, UniProt P50548 1-548).
T6 sequence: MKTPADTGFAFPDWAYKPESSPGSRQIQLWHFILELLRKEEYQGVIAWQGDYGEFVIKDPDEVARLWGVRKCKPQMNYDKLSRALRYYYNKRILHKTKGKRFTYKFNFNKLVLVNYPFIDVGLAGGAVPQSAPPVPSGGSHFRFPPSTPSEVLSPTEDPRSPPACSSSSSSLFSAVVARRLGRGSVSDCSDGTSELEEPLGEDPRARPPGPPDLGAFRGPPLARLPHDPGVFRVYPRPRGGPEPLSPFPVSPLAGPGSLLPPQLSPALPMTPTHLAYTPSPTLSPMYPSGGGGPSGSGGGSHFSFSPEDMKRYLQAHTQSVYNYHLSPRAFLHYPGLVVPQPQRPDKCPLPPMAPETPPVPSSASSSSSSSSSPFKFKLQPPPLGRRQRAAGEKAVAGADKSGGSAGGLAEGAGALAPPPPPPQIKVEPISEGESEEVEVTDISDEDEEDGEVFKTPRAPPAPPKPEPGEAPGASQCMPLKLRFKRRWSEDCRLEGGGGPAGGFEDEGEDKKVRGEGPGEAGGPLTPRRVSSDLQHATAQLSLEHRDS
The settings on record: protein: recombinant; tags: N-terminal GST; dsDNA, one strand shown. In outline:
as §1

For the next assay, the target named is T7, ETV3L (Homo sapiens, UniProt Q6ZN32 1-361).
T7 sequence: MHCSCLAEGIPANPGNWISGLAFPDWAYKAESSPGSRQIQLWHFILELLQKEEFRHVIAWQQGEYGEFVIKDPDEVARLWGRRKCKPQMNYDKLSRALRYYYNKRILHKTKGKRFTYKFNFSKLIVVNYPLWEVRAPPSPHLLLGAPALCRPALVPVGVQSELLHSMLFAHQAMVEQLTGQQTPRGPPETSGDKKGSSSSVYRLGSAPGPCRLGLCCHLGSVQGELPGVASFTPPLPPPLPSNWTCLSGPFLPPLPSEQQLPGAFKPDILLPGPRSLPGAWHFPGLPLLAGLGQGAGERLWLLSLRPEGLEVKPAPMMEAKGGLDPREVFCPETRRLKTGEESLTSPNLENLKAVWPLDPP
As to conditions: protein: recombinant; tags: N-terminal GST; dsDNA, one strand shown. The essentials:
as §1

A further assay concerns the target T8, ETS2 (Homo sapiens, UniProt P15036 1-469).
T8 sequence: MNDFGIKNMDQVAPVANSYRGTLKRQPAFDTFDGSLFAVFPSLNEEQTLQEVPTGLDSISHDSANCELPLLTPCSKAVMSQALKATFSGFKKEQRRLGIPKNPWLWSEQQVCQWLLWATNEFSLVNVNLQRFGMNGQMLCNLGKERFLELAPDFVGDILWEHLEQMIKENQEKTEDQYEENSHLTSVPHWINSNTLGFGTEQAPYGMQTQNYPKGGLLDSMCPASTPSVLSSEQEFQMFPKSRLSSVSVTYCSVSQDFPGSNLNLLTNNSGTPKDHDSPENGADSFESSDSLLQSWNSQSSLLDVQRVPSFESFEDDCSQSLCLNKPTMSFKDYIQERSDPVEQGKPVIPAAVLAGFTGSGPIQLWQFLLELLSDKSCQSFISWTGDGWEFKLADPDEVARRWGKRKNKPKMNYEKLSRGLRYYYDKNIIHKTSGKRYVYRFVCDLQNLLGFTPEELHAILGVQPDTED
The settings on record: protein: recombinant; tags: N-terminal GST; dsDNA, one strand shown. In outline:
as §1

The next assay concerns the target T9, SPDEF (Homo sapiens, UniProt O95238 1-335).
T9 sequence: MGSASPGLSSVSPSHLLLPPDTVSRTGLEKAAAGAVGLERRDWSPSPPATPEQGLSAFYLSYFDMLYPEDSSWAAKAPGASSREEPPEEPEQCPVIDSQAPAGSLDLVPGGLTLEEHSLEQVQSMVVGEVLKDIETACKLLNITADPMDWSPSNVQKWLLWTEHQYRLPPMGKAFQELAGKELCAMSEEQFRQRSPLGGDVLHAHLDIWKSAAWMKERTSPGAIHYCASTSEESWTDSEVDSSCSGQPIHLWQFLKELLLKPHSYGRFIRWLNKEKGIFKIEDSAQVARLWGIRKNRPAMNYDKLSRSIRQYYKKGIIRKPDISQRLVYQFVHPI
As to conditions: protein: recombinant; tags: N-terminal GST; dsDNA, one strand shown. The essentials: as §1

The target of another assay is T10, ETV7 (Homo sapiens, UniProt Q9Y603 1-341).
T10 sequence: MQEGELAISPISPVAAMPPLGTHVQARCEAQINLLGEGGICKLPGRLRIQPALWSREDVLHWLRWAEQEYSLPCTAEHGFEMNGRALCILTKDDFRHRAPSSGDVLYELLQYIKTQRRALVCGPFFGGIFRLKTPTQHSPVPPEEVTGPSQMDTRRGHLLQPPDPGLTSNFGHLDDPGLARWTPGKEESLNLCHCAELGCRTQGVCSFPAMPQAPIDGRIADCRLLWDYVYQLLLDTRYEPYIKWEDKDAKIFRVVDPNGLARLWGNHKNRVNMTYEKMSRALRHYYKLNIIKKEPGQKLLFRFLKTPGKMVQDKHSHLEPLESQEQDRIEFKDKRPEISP
As to conditions: protein: recombinant; tags: N-terminal GST; dsDNA, one strand shown. In outline:
as §1

The target of another assay is T11, ELF5 (Homo sapiens, UniProt Q9UKW6-2 1-255).
T11 sequence: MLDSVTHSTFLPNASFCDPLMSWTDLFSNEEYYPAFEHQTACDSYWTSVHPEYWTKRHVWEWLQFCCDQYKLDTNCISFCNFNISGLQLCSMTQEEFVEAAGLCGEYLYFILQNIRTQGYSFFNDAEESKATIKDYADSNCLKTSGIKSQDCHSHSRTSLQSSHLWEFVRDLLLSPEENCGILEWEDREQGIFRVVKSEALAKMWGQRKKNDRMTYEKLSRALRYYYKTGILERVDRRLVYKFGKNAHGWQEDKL
As to conditions: protein: recombinant; tags: N-terminal GST; dsDNA, one strand shown. In outline: as §1

Another assay has as its target T12, ETV3 (Homo sapiens, UniProt P41162-2 1-143).
T12 sequence: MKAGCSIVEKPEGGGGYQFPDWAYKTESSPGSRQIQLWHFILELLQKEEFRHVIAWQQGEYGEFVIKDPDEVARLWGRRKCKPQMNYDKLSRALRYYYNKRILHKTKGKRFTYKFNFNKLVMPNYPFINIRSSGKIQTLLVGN
As to conditions: protein: recombinant; tags: N-terminal GST; dsDNA, one strand shown. In outline: as §1

In a further assay the target is ETV6 (Homo sapiens, UniProt P41212 1-452). The settings on record: protein: recombinant; tags: N-terminal GST; dsDNA, one strand shown. In outline: as §1
Sequence of ETV6 (P41212 whole entry): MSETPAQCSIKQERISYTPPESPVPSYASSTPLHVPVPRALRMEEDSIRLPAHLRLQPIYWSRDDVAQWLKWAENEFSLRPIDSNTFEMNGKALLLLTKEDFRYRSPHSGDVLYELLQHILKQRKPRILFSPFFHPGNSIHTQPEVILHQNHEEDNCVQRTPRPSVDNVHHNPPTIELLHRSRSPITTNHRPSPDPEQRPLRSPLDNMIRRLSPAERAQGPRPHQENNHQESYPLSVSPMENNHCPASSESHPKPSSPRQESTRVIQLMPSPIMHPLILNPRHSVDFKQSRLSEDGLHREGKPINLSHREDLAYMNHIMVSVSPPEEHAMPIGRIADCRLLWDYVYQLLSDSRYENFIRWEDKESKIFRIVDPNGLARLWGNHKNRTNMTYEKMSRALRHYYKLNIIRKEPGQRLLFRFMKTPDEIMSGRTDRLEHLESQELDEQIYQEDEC

Sequence of HSF1 (Q00613 whole entry): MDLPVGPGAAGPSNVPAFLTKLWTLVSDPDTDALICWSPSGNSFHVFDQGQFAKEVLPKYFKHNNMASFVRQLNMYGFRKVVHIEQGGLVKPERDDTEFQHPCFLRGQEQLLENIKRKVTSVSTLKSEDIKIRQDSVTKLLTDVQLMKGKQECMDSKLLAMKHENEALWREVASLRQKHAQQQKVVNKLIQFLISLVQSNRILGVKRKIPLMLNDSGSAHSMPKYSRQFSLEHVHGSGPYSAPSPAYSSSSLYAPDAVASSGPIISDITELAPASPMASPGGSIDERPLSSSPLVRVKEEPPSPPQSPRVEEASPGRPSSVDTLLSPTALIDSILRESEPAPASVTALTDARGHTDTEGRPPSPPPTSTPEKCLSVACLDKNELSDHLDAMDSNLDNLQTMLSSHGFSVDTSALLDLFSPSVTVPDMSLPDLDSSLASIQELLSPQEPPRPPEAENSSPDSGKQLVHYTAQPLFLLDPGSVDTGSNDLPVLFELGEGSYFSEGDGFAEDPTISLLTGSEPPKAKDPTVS
Sequence of ELF4 (Q99607 whole entry): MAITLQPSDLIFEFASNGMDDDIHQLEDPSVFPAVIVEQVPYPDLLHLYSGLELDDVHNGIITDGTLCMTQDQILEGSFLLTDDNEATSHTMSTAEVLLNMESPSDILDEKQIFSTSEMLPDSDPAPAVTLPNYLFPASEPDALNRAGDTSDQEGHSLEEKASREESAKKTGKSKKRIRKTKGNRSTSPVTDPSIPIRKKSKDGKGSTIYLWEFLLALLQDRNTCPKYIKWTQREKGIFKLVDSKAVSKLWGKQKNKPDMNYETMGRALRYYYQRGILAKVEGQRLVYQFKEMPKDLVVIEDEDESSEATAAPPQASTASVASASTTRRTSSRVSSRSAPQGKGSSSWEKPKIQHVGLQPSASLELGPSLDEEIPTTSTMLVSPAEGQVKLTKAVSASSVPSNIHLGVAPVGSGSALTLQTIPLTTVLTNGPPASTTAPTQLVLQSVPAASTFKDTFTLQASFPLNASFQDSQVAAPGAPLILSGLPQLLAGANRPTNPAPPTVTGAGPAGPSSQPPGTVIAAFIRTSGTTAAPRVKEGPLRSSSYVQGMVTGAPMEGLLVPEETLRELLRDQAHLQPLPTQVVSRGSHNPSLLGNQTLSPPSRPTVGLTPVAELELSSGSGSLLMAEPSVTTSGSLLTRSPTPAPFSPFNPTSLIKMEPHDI
Sequence of ETV1 (P50549 whole entry): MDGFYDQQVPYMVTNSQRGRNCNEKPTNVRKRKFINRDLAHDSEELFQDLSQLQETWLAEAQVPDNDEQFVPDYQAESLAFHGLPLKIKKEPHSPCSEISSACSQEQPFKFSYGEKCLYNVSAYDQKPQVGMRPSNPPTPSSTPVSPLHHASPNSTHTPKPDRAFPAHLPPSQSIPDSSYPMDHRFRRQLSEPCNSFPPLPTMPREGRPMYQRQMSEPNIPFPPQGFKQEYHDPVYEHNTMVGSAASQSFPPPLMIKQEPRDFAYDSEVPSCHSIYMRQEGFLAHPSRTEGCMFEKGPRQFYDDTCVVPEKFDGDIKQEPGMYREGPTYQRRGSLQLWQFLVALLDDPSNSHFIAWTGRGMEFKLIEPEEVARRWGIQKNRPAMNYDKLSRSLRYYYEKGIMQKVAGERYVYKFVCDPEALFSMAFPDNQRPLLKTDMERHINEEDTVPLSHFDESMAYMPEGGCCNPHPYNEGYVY
Sequence of ETV5 (P41161 whole entry): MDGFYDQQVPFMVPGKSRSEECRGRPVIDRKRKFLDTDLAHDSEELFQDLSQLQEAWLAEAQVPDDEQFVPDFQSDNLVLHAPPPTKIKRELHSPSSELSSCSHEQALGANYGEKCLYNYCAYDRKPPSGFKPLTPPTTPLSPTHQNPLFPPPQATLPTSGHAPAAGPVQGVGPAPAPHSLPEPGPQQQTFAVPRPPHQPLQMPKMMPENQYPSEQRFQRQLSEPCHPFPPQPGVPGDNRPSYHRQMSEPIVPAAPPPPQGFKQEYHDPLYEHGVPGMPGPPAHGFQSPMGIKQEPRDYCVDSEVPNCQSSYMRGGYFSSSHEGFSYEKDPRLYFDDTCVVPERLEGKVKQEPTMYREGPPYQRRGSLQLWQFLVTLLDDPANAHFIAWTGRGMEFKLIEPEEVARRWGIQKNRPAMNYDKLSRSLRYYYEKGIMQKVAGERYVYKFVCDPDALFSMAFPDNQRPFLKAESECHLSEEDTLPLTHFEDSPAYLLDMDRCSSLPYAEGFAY
Sequence of CRX (O43186 whole entry): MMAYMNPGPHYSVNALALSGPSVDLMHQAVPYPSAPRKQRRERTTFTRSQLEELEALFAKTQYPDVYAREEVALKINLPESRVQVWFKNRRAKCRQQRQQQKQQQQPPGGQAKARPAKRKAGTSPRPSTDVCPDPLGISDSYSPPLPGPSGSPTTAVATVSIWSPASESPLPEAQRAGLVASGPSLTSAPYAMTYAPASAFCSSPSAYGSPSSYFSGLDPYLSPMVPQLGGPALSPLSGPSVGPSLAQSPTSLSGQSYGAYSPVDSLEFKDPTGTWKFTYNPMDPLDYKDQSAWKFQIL

With CTTCCA, the binding signal with FEV is 1.43 fold enrichment (6-mer frequency, TF over GST control); in the assay with ETV5, 1.46 fold enrichment (6-mer frequency, TF over GST control); in the assay with HSF1 it was 2.18 fold enrichment (6-mer frequency, TF over GST control); with SPIC it was 1.44 fold enrichment (6-mer frequency, TF over GST control); with ELF4, 1.33 fold enrichment (6-mer frequency, TF over GST control); with ELK4 it was 1.45 fold enrichment (6-mer frequency, TF over GST control). Also, the binding signal with ETV2 is 1.37 fold enrichment (6-mer frequency, TF over GST control); with ELF3, 1.49 fold enrichment (6-mer frequency, TF over GST control); in the assay with CRX, 1.42 fold enrichment (6-mer frequency, TF over GST control); with ETV1 it was 1.48 fold enrichment (6-mer frequency, TF over GST control); with ERF, 1.55 fold enrichment (6-mer frequency, TF over GST control); in the assay with ETV3L, 1.52 fold enrichment (6-mer frequency, TF over GST control). Moreover, the binding signal was 1.45 fold enrichment (6-mer frequency, TF over GST control) with ETS2; 1.45 fold enrichment (6-mer frequency, TF over GST control) with SPDEF; 1.36 fold enrichment (6-mer frequency, TF over GST control) with ETV7; 1.64 fold enrichment (6-mer frequency, TF over GST control) with ELF5; 1.41 fold enrichment (6-mer frequency, TF over GST control) with ETV3; 1.76 fold enrichment (6-mer frequency, TF over GST control) in the assay with ETV6.

(Values after publication PMC7862700, “An all-to-all approach to the identification of sequence-specific readers for epigenetic DNA modifications on cytosine”.)
